For orientation: inhibition means the drop in the measured response relative to a control, in per cent.

Values joined by “and” are separate entries in the source; they are usually repeats but may differ in a detail not shown here. Equal values may be shown once.

The first assay has as its target Hexose transporter 1 (Plasmodium falciparum) (UniProt O97467). The assay can be described thus: ST_JUDE_LEISH: Cytotoxicity at 2uM final concentration against transgenic Leishmania Mexicana promastigotes LmPfHT that are glucose transport deficient and complemented with the Plasmodium falciparum hexose transporter. Activity is measured by DNA content using SYBR green in vitro. It is filed as functional.
As for `Nc1ccnc(N2CCC(CCOc3cc(C(F)(F)F)nc4c(C(F)(F)F)cccc34)CC2)c1`, the inhibition turned out to be 43.4%.

As for `Cc1cc(N[C@@H](CC(C)C)C(=O)NC2CCCC2)nc(NCC2CCCCC2)n1`, the inhibition amounted to 3.89%.

As to `COc1ccc2ncc(F)c(CCN3CC(O)C(CNCc4nc5c(cc4Cl)OCC(=O)N5)C3)c2n1` (stereo not given), the inhibition was -1.18% and 4.64% and 0.49%.

Regarding `COc1ccc2nccc([C@@H](O)CN3CCC(NC(=O)c4ccc(CN5CCN(c6cccc(C)c6)CC5C)cc4)CC3)c2c1` (stereo not given in full), the inhibition was 1.46%.

On to `OCCOCCNCc1cccc(C#Cc2cc3ncnc(Nc4ccc(OCc5cccc(F)c5)c(Cl)c4)c3s2)n1`, for which the inhibition was determined as 1.33%.

For `c1ccc(CN2CCC(NCc3ccc(-c4ccc(CNCc5cccnc5)cn4)cc3)CC2)cc1`, the inhibition amounted to 2.84%.

Regarding `FC(F)c1nc2ccccc2n1-c1nc(N2CCOCC2)nc(N2CCOCC2)n1`, the inhibition is 2.9%.

Turning to `CC1(C)CCC(=Cc2ccc(Cl)cc2)CC1(O)Cn1ccnc1` (stereo not given), the inhibition came out at 6.85%.

Consider `COc1ccc(-c2cccc(NC(=O)c3cccc(C#N)c3)c2)cc1CNC(C)C`, for which the inhibition came out at 8.42%.

Consider `COc1ccc(N2C(N)=NC(N)=NC2(C)C)cc1OC`, for which the inhibition came out at 5.41%.

With `Cc1nn(-c2ccccc2)nc1C(=O)NC1CCN(CCNC(=O)c2ccc(Cl)c(Cl)c2)CC1`, the inhibition is 2.53%.

On to `COc1ccc(C=Cc2cc(=N)c3ccccc3[nH]2)cc1`, for which the inhibition was found to be 2.77%.

As to `CNc1ccc(CNCc2cccc(-c3ccc(-c4nc5ccccc5[nH]4)cc3)c2)cc1`, the inhibition was -1.69%.

For the compound `CC(C)c1ccc(NC(=O)c2ccc(C(=O)NC3CCN(Cc4ccccc4)CC3)cc2)cc1`, the inhibition turned out to be 2.91%.

On to `COc1cc(F)c2nccc([C@@H](O)CN3CCC(NCc4nc5cccc(F)c5[nH]4)CC3)c2c1`, for which the inhibition is 0.25%.

`N=C(/N=C(/NCCCCCCN/C(=N\C(=N)Nc1ccc(Cl)cc1)N1CCCCC1)N1CCCCC1)Nc1ccc(Cl)cc1`: the inhibition is -2.65%.

For the compound `Cc1[nH]c(C)c(-c2ccc(-c3ccc(C(F)F)cc3)nc2)c(=O)c1Cl`, the inhibition was found to be 3.08%.

In the case of `CCCNCc1ccc(-c2ccc(CN(Cc3ccc4c(c3)OCO4)C(=O)[C@H]3CCCO3)cc2)nc1`, the inhibition amounted to 10.6%.

In the case of `O=C(CC1NC(=O)c2ccccc21)Nc1ccc(-c2ccc(-c3nc4cc(C(F)(F)F)ccc4[nH]3)cc2)cc1` (stereo not given), the inhibition was 3.05%.

As for `CCc1ccc(-n2c(=O)c3cccnc3n2CC(=O)NC2CCCC2)cc1`, the inhibition was -0.35%.

Consider `CCC(C(=O)Nc1cc(=O)[nH]c2nc(-c3ccco3)nn12)c1ccccc1` (stereo not given), for which the inhibition was determined as 1.55%.

With `Cc1c(Cl)cccc1S(=O)(=O)Nc1ccc(CCN2CCC(N)CC2)cc1`, the inhibition is -0.88%.

Turning to `COc1ccc(NC(=O)[C@H](Cc2ccccc2)Nc2cc(C)nc(NCCc3cccnc3)n2)cc1`, the inhibition was found to be 1.12%.

Turning to `CCCCN(CCCC)/C(=N/C(=N)NCc1ccc(Cl)c(Cl)c1)NCCCCCCN/C(=N\C(=N)NCc1ccc(Cl)c(Cl)c1)N(CCCC)CCCC`, the inhibition is -0.52%.

`Cc1ccc(C)c(NC(=O)Nc2ccc(C)c(-c3ccc(C(=O)Nc4ccncc4)cc3)c2)c1`: the inhibition turned out to be 3.66%.

The next assay addresses Glucose transporter (Leishmania mexicana) (UniProt O61059). The assay can be described thus: ST_JUDE_LEISH: Cytotoxicity at 2uM final concentration against transgenic Leishmania Mexicana promastigotes LmGT2 that are glucose transport deficient and complemented with the L. Mexicana glucose transporter 2. Activity is measured by DNA content using SYBR green in vitro. The assay is classed as functional.
`Cc1ccc2[nH]c(C)cc(=NN=Cc3cccc(F)c3)c2c1`: the inhibition came to 3.38%.

With `CC(Nc1ccc2c(c1)CCC2)C(=O)Nc1cc(C(F)(F)F)ccc1N1CCOCC1` (stereo not given), the inhibition was found to be 11.1%.

Regarding `Cc1ccc(F)cc1S(=O)(=O)N1CCCCC(c2ccc(C(F)(F)F)cc2)=N1`, the inhibition came to 8.34%.

For the compound `Cc1cc(-c2ccc3c(c2)CCN(CCCOc2ccc4c(c2)CCN4C(=O)/C=C/c2ccccc2Cl)CC3)no1`, the inhibition worked out at 4.78%.

Consider `Cc1c(-c2ccccc2)ccc2[nH]cc(CC#N)c12`, for which the inhibition was determined as 0.3%.

`CO/C(=C\C=C\c1cc2cc(Cl)c(Cl)cc2[nH]1)C(=O)NCCCN1CC(C)N(C)CC1C` (stereo not given): the inhibition worked out at 6.63%.

`CN1CCCN(Cc2cccc(-c3ccc(NC(=O)c4cccc(Cl)c4)cc3)c2)CC1`: the inhibition worked out at 69.1%.

Consider `CCN(CC)CCCN(C(=O)c1cc2c(C)nn(-c3ccccc3)c2s1)c1nc(-c2ccc(OC)cc2)cs1`, for which the inhibition was 8.72%.

Turning to `Nc1nc(O)c2c(n1)CCc1c(Br)cccc1-2`, the inhibition was -1.14%.

Consider `CCc1ccc(CN2CCC(CN(c3ccc(N4CCOCC4)c(F)c3)S(=O)(=O)c3ccc(C(C)(C)CC)cc3)CC2)cc1`, for which the inhibition is 3.68%.

Take `CN(C(=O)C1(c2ccc(Cl)cc2)CC1)C1CCN(CCCCCNC(=O)/C=C/c2ccc(Cl)c(Cl)c2)CC1`: the inhibition was 4.56%.

On to `O=C1c2ccc([N+](=O)[O-])cc2C(=O)N1c1ccc2[nH]ncc2c1`, for which the inhibition amounted to 0.95%.

With `Cc1[nH]c(C)c(-c2ccc(-c3ccccc3F)nc2)c(=O)c1Br`, the inhibition worked out at 1.41%.

`O=C(Nc1ccc(OC2CCN(Cc3ccsc3)CC2)c(Cl)c1)c1ccco1`: the inhibition was determined as 4.7%.

In the case of `CS(=O)(=O)CCOCc1ccc(-c2ccc3ncnc(Nc4ccc(OCc5cccc(F)c5)c(Cl)c4)c3c2)o1`, the inhibition came out at 7%.

With `Nc1ccnc(N2CCC(CCOc3cc(C(F)(F)F)nc4c(C(F)(F)F)cccc34)CC2)c1`, the inhibition was 10.2%.

With `Cc1cc(N[C@@H](CC(C)C)C(=O)NC2CCCC2)nc(NCC2CCCCC2)n1`, the inhibition is 0.25%.

With `COc1ccc2ncc(F)c(CCN3CC(O)C(CNCc4nc5c(cc4Cl)OCC(=O)N5)C3)c2n1` (stereo not given), the inhibition was -0.57% and 3.05% and -1.68%.

Regarding `COc1ccc2nccc([C@@H](O)CN3CCC(NC(=O)c4ccc(CN5CCN(c6cccc(C)c6)CC5C)cc4)CC3)c2c1` (stereo not given in full), the inhibition was -3.5%.

As for `OCCOCCNCc1cccc(C#Cc2cc3ncnc(Nc4ccc(OCc5cccc(F)c5)c(Cl)c4)c3s2)n1`, the inhibition was found to be 1.82%.

Take `c1ccc(CN2CCC(NCc3ccc(-c4ccc(CNCc5cccnc5)cn4)cc3)CC2)cc1`: the inhibition was found to be 3.77%.

With `FC(F)c1nc2ccccc2n1-c1nc(N2CCOCC2)nc(N2CCOCC2)n1`, the inhibition is 3.12%.

In the case of `CC1(C)CCC(=Cc2ccc(Cl)cc2)CC1(O)Cn1ccnc1` (stereo not given), the inhibition amounted to 3.82%.

Regarding `COc1ccc(-c2cccc(NC(=O)c3cccc(C#N)c3)c2)cc1CNC(C)C`, the inhibition turned out to be 5.03%.

Turning to `COc1ccc(N2C(N)=NC(N)=NC2(C)C)cc1OC`, the inhibition came to 5.83%.

As for `Cc1nn(-c2ccccc2)nc1C(=O)NC1CCN(CCNC(=O)c2ccc(Cl)c(Cl)c2)CC1`, the inhibition stood at 1.85%.

For the compound `COc1ccc(C=Cc2cc(=N)c3ccccc3[nH]2)cc1`, the inhibition is 0.89%.

With `CNc1ccc(CNCc2cccc(-c3ccc(-c4nc5ccccc5[nH]4)cc3)c2)cc1`, the inhibition was -1.34%.

Turning to `CC(C)c1ccc(NC(=O)c2ccc(C(=O)NC3CCN(Cc4ccccc4)CC3)cc2)cc1`, the inhibition is -1.3%.

As for `COc1cc(F)c2nccc([C@@H](O)CN3CCC(NCc4nc5cccc(F)c5[nH]4)CC3)c2c1`, the inhibition amounted to 3.66%.

For the compound `N=C(/N=C(/NCCCCCCN/C(=N\C(=N)Nc1ccc(Cl)cc1)N1CCCCC1)N1CCCCC1)Nc1ccc(Cl)cc1`, the inhibition was -0.71%.

`Cc1[nH]c(C)c(-c2ccc(-c3ccc(C(F)F)cc3)nc2)c(=O)c1Cl`: the inhibition amounted to 2.57%.

`CCCNCc1ccc(-c2ccc(CN(Cc3ccc4c(c3)OCO4)C(=O)[C@H]3CCCO3)cc2)nc1`: the inhibition was 8.76%.

Regarding `O=C(CC1NC(=O)c2ccccc21)Nc1ccc(-c2ccc(-c3nc4cc(C(F)(F)F)ccc4[nH]3)cc2)cc1` (stereo not given), the inhibition stood at 5.45%.

Consider `CCc1ccc(-n2c(=O)c3cccnc3n2CC(=O)NC2CCCC2)cc1`, for which the inhibition was -1.74%.

`CCC(C(=O)Nc1cc(=O)[nH]c2nc(-c3ccco3)nn12)c1ccccc1` (stereo not given): the inhibition is 1.71%.

On to `Cc1c(Cl)cccc1S(=O)(=O)Nc1ccc(CCN2CCC(N)CC2)cc1`, for which the inhibition is -2.13%.

Regarding `COc1ccc(NC(=O)[C@H](Cc2ccccc2)Nc2cc(C)nc(NCCc3cccnc3)n2)cc1`, the inhibition is 1.34%.

Consider `CCCCN(CCCC)/C(=N/C(=N)NCc1ccc(Cl)c(Cl)c1)NCCCCCCN/C(=N\C(=N)NCc1ccc(Cl)c(Cl)c1)N(CCCC)CCCC`, for which the inhibition was -0.96%.

As for `Cc1ccc(C)c(NC(=O)Nc2ccc(C)c(-c3ccc(C(=O)Nc4ccncc4)cc3)c2)c1`, the inhibition came out at 2.82%.

These data come from ChEMBL document CHEMBL3433997, “St. Jude Leishmania screening dataset” (2016).
